Measurements reported in the supplement of paper PMC3545927.
The list shows a part of the results. The hit rate among all sequences tested is not known here.

Target: furin, P09958
Assay: furin cleavage Z-score vs untreated control; higher = more cleavage, active = 3.5 or more, inactive = 1 or less, 8 variable residues between constant flanks
Outline: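 Furin-free reactions served as the baseline for the cleavage Z-score, which is the log read count lowess-adjusted and scaled by median absolute deviation. Counts came from released DNA, adapter-tagged by PCR and sequenced. Purified furin had cut 8-mer peptides fused to a cDNA oligonucleotide on magnetic beads during 7.5, 15 or 30 min at 1:10 enzyme:substrate.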
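Further: purified furin at 1:10 enzyme:substrate in 50 mM HEPES pH 7.5.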

Sequence of furin, P09958 (P09958 whole entry): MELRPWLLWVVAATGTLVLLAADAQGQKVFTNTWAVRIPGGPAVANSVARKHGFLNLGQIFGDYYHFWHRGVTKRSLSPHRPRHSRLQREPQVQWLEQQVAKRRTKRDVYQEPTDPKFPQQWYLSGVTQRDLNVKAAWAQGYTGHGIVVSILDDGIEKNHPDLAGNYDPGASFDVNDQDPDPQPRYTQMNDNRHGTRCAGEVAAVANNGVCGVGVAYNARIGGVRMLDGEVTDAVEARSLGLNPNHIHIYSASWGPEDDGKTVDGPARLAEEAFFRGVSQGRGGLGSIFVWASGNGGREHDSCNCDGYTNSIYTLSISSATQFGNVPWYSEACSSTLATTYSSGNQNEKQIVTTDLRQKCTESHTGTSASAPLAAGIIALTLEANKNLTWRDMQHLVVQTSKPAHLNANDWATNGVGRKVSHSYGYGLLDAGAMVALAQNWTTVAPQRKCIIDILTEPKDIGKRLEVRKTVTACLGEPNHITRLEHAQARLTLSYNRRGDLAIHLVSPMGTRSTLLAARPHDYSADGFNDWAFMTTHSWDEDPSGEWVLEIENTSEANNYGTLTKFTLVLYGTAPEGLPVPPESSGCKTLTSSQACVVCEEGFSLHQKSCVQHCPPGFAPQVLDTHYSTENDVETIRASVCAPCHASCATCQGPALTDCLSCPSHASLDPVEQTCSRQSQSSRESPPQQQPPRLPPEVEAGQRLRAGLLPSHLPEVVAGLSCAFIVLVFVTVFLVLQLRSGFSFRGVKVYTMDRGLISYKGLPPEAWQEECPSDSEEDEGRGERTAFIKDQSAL

Sequence | furin cleavage Z-score (7.5 min) | furin cleavage Z-score (15 min) | furin cleavage Z-score (30 min)
CAQLEVVTSTAGNASASA [HC2282] | 0.398 (inactive) | 1.61 | 0.854 (inactive)
CAYLYGVGSSAGNASASA [HC511] | 0.568 (inactive) | -0.0293 (inactive) | 0.0874 (inactive)
CASRRRARRHAGNASASA [FS-1416] | 7.59 (active) | 6.18 (active) | 7.01 (active)
CASRIRIERVAGNASASA [FS-1087] | 0.306 (inactive) | 3.11 | 2.24
CASRRRMKRVAGNASASA [FS-1167] | 11 (active) | 12 (active) | 9.11 (active)
CAARQRTRRHAGNASASA [FS-1112] | 11.1 (active) | 12.6 (active) | 10 (active)
CASRRRFYRPAGNASASA [FS-506] | -1.15 (inactive) | 0.235 (inactive) | -2.19 (inactive)
CASRRRTRRPAGNASASA [FS-873] | 0.729 (inactive) | 0.54 (inactive) | 0.884 (inactive)
CAARKMIGGHAGNASASA [HC623] | 0.0211 (inactive) | 1.66 | 1.13
CAAPPRARRHAGNASASA [FS-975] | 8.59 (active) | 9.67 (active) | 6.85 (active)
CAPPLRAWRHAGNASASA [HC1618] | -0.103 (inactive) | 0.906 (inactive) | -0.71 (inactive)
CAEVLCHRPSAGNASASA [HC2345] | 1.1 | -0.279 (inactive) | 0.507 (inactive)
CAMEECSQHDAGNASASA [HC1771] | -0.304 (inactive) | 0.175 (inactive) | 0.222 (inactive)
CAAVQTNWQKAGNASASA [HC1035] | 0.252 (inactive) | 0.157 (inactive) | -0.0579 (inactive)
CAMYVGGVEHAGNASASA [HC476] | -0.473 (inactive) | -0.882 (inactive) | -0.205 (inactive)
CATTPFSGSWAGNASASA [HC46] | -0.133 (inactive) | -0.615 (inactive) | -0.727 (inactive)

Sequence | furin cleavage Z-score (7.5 min) | furin cleavage Z-score (15 min) | furin cleavage Z-score (30 min)
CATPPRSKRVAGNASASA [FS-1096] | 4.55 (active) | 6.1 (active) | 4.13 (active)
CAVVCCSMYYAGNASASA [HC2069] | -0.54 (inactive) | -0.258 (inactive) | -1.53 (inactive)
CAYVQMVIIKAGNASASA [HC627] | -1.63 (inactive) | -1.94 (inactive) | -0.568 (inactive)
CAKNGRPLRSAGNASASA [FS-341] | 0.926 (inactive) | 2.59 | 0.891 (inactive)
CAKQFRALRSAGNASASA [FS-1595] | 4.54 (active) | 5.86 (active) | 4.56 (active)
CAAGTRTIASAGNASASA [HC703] | 0.83 (inactive) | 0.675 (inactive) | 0.11 (inactive)
CAQLVRALRSAGNASASA [FS-848] | 7.22 (active) | 7.99 (active) | 7.1 (active)
CAAGRRALRSAGNASASA [FS-1182] | 4.32 (active) | 4.3 (active) | 3.06
CAGCPERLASAGNASASA [HC386] | 1.74 | 0.605 (inactive) | -0.259 (inactive)
CAVRARFVRFAGNASASA [FS-1433] | 9.46 (active) | 9.43 (active) | 8.99 (active)
CAREARAVIFAGNASASA [FS-3186] | -0.327 (inactive) | -0.0656 (inactive) | 2.23
CASRLRFDRFAGNASASA [FS-505] | -0.495 (inactive) | 0.902 (inactive) | -0.181 (inactive)
CAVYVRVSRFAGNASASA [FS-518] | 3.44 | 4.83 (active) | 6.25 (active)
CAVYARVSRFAGNASASA [FS-517] | 0.958 (inactive) | 0.514 (inactive) | 2.26
CALRIRNVRFAGNASASA [FS-1465] | 2.76 | 6.35 (active) | 7.62 (active)
